The list is not random: actives were taken first. Their share in the collection is about 3.4%.
TWEAK Fn14 block – inhibitors of TWEAK-Fn14 signaling, primary screen, luciferase reporter cells, uHTS; TWEAK-stimulated Fn14 reporter cells, luciferase luminescence, 8 h; inhibition, % at 10 µM; hit rate 2% among 360,000; in the data active = inhibition above about 50%
LMP1 NFkB inh – EBV LMP1-driven NF-kappaB luciferase reporter inhibitors, primary screen, cell-based, luminescence, single point; inhibition, % at 12.5 µM; AID 504558, 2011; hit rate 0.69% among 350,000; LMP1-induced NF-kappaB luciferase reporter cells; in the data active = inhibition above about 41%; inconclusive = no clear call, values can overlap the other calls;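 also: 0% = neutral control wells and 100% = reference inhibitor control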
TRPM1 prom inh – inhibitors of MITF-dependent TRPM1 promoter reporter, primary screen, cell-based, SK-MEL-5, single point, luciferase. SK-MEL-5 TRPM1 promoter luciferase, 24 h. inhibition, % at 12.5 µM. hit rate 0.83% among 330,000;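 active = mean inhibition across replicates of 60% or more, whatever share of single replicates reaches that level; inconclusive = some that reach 60%, reason not given; inactive = mean inhibition across replicates below 60%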
TROY signal inh – inhibitors of TROY-driven NF-kB signaling, primary screen, Q293 LMP1-TROYcd cells, NF-kB luciferase, uHTS; inhibition, % at 10 µM; Q293 LMP1-TROYcd NF-kB luciferase reporter, 4 h; hit rate 0.98% among 360,000; AID 1347056, 2019;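 active = compounds whose plate-normalised and pattern-corrected inhibition of the luciferase reporter signal at the single screening dose is 50% or more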
HIF-2a block – HIF-2a reporter inhibitors, primary screen, luminescence, 786-0 RCC cells | 786-0 RCC cells HIF-2a reporter, luciferase luminescence, overnight | inhibition, % at 18.8 µM | hit rate 0.72% among 360,000 | AID 624352, 2012;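 active = inhibition of the luminescence signal of 40% or more relative to plate controls, in a single-dose primary screen at 18.75 µM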
Shn3 3UTR inh – reduction of Shn3 3'UTR firefly luciferase signal, primary screen, Schnurri-3 inhibitor project, cell-based, Clone20 osteoblasts, set 2; Clone20 osteoblast Shn3 3'UTR firefly luciferase, 24 h; inhibition, % at 12.5 µM; hit rate 0.52% among 360,000; AID 588674, 2011;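 active = mean inhibition of at least 75% with every replicate also reaching 75%; inconclusive = mean inhibition at least 75% but some replicate below; inactive = mean inhibition below 75%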;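 also: 0% = median of neutral control wells and 100% = pilot-screen positive control compound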
An asterisk follows results filed as active; u = inconclusive; x = not tested or not shown.

SMILES	TWEAK Fn14 block	LMP1 NFkB inh	TRPM1 prom inh	TROY signal inh	HIF-2a block	Shn3 3UTR inh
CCOC(=O)c1cnc2ccc(C)cc2c1Nc1ccc(N2CCOCC2)cc1	56*	-2	16	25	8	17
CN1CCN(C(=O)OCCOCCOC(=O)N2CCN(C)CC2)CC1	4	-2	-2	-8	-1	24
CCOC(=O)c1cn2nc(N3CCCC3)ccc2n1	79*	53*	17	48	-27	25
Cn1c(=O)n(C)c2cc([N+](=O)[O-])c(N3CCN(S(=O)(=O)c4ccc(C(C)(C)C)cc4)CC3)cc21	54*	0	-3	36	-9	85*
O=C(NCCc1ccncc1)Nc1cccc(Cl)c1	4	2	-3	-15	12	-4
Cc1nc(N2CCN(C(=O)c3ccco3)CC2)c(C#N)c2c1CCCC2	-23	10	-27	16	-92	-9
C[C@H]1CN([C@@H](C)CO)C(=O)CCCn2cc(nn2)CO[C@@H]1CN(C)C(=O)CCC(F)(F)F	88*	4	x	-5	4	-6
Cn1c(N)c(C(C[N+](=O)[O-])c2ccccc2Cl)c(=O)n(C)c1=O (stereo not drawn)	99*	8	-6	12	18	-12
Cc1ccc(N2CCN(C(=O)C(=O)c3ccc(F)c(F)c3)CC2)cc1	x	x	x	x	11	x
COc1cc(O)c(C(=O)/C=C/c2ccccc2)c(OC)c1	74*	-2	x	-9	-41	-76
Cc1cc(C)c2nc(NNC(=O)c3ccc(S(=O)(=O)N4CC(C)CC(C)C4)cc3)sc2c1 (stereo not drawn)	15	38	69*	0	-36	90*
N#Cc1cc2c(nc1SCC(=O)N1CCCCC1)CCCCC2	41	-7	-20	56*	-69	-21
NC(=O)CC(NC(=O)c1ccccc1)c1ccc(N2CCC(Cc3ccccc3)CC2)c([N+](=O)[O-])c1 (stereo not drawn)	43	18	14	55*	13	91*
O=C(CSc1nc2ccccc2c(=O)n1-c1ccccc1)N1CCc2ccccc2C1	22	6	13	19	28	83
COc1ccc(CCn2c(N)c(S(=O)(=O)c3cccs3)c3nc4ccccc4nc32)cc1OC	1	6	-2	-2	2	16
Cc1cc(-c2nc(C)c(-c3nnc(SCC(=O)Nc4ccc(Cl)cc4)n3C)s2)no1	-37	x	x	8	10	8
CC(=O)c1cccc(-c2ccc3c(c2)C(C)(Cc2ccccc2F)C(=O)N3)c1 (stereo not drawn)	58*	x	x	20	16	65
CCCCCCC(C)NC(=S)Nc1cc(S(=O)(=O)N(C)C)ccc1C (stereo not drawn)	-8	5	17	7	23	23
CN[C@H]1CCc2cc(OC)c(OC)c(OC)c2-c2ccc(N(C)CC(OC)OC)c(=O)cc21	8	1	24	-12	16	19
CC1(C)C2CCC1(C)C(OCC[N+](C)(C)CC(=O)OC1CCCCC1)C2 (stereo not drawn)	11	68*	13	20	8	66
CC(C)NC(=O)N(C)C[C@H]1Oc2c(NC(=O)Nc3ccc4c(c3)OCO4)cccc2C(=O)N([C@H](C)CO)C[C@@H]1C	4	83*	-9	-15	-19	-3
Cc1ccc(C(=O)NCC(=O)OCC(=O)N(CC(C)C)c2c(N)n(Cc3ccccc3)c(=O)[nH]c2=O)s1	21	-3	x	13	0	19
Cc1c(CCCl)c(Cl)n2c(nc3ccccc32)c1C#N	109*	66*	97*	27	84*	99*
COc1ccc(-n2nc(C(=O)N3CCCCC3)c(C)c(C#N)c2=O)cc1	23	-4	3	7	20	7
CC(=O)Nc1cccc(-c2ccnc3c2CC(C(=O)Nc2cccc(Oc4ccccc4)c2)O3)c1 (stereo not drawn)	57*	x	x	41	22	5
COc1ccc(OC)c(NC(=O)Nc2ccc3c(c2)OCO3)c1	-24	-2	11	-28	-63	4
